BoNT A protease – blocks Botulinum neurotoxin A light chain protease; 360,000 tested, 0.17% active; multiplex microsphere protease substrate cleavage, flow cytometry; inhibition, % at 10 µM; further: plate controls were buffer without enzyme for full effect and enzyme alone for no effect
Bead autofluor – flagged as autofluorescent in microsphere protease counterscreen. compound autofluorescence counterscreen, microsphere flow cytometry; hits give high values. 360,000 tested, 3.1% active. fluorescence intensity (concentration not given with the values). AID 624483; in the data active means fluorescence intensity above about 16000; inconclusive means no clear call, values can overlap the other calls
SSB-PriA inh – K. pneumoniae PriA-SSBct interaction inhibition; AlphaScreen SSBct-PriA binding, biotinylated peptide; inhibition, % at 33 µM; 430,000 tested, 0.6% active; in the data active means inhibition mostly above about 37%, no sharp cut-off; inactive means mostly below about 20%;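 further: plate controls were negative control peptide for no effect and reference peptide for full effect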
BoNT-F LC inh – blocks Botulinum neurotoxin F light chain protease. Multiplex microsphere protease cleavage assay, flow cytometry. inhibition, % at 10 µM. 360,000 tested, 0.22% active. AID 588497; in the data active means inhibition above about 35%, passing the limit was not always enough; inconclusive means no clear call, values can overlap the other calls; further: plate controls were buffer without enzyme for full effect and enzyme alone for no effect
MazF activator – MazEF (E. coli) toxin RNase activation | P0AE70 | FAM/BHQ RNA-DNA oligo cleavage fluorescence, 5 h | activation, % at 20 µM | 350,000 tested, 0.32% active | AID 504720; in the data active means activation above about 50%
Anthrax LF inh2 – blocks Bacillus anthracis lethal factor protease | 360,000 tested, 0.12% active | inhibition, % at 10 µM | multiplex microsphere protease cleavage assay, LF; further: plate controls were buffer without enzyme for full effect and enzyme alone for no effect
Target sequence (P15917 whole entry, looked up): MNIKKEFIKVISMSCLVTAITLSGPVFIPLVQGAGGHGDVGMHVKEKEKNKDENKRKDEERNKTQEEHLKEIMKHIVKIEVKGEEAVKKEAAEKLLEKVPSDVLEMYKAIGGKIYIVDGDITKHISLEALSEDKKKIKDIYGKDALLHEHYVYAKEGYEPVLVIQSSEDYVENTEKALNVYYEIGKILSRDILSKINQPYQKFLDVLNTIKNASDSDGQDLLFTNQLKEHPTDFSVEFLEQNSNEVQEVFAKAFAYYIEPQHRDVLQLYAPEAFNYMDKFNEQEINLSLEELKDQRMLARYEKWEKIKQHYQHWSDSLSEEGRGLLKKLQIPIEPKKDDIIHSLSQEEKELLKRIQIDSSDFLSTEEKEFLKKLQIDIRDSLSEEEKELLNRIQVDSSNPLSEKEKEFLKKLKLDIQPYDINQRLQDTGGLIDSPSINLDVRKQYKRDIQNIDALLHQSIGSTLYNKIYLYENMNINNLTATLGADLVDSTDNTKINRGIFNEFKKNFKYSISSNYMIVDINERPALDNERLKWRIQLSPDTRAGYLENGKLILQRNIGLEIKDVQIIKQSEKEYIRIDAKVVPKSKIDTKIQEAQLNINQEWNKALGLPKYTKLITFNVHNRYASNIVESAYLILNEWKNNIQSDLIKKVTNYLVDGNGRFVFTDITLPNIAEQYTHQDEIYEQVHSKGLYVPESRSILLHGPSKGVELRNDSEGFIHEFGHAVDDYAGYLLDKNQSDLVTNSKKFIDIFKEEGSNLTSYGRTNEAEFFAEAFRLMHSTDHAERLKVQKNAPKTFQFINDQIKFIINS
* marks the source's active call; other numbers are inactive results. This is a sample that favours compounds with a hit; in the whole collection about 3.3% have one here. Unless noted, no stated cut-off is given here; in the data, active means inhibition above about 30%; inconclusive means no clear call, values can overlap the other calls; inactive means below that.

For Nc1nc(Cl)cc(N2CCCC2)n1 the results were BoNT A protease -1, Bead autofluor 4619, SSB-PriA inh -1, BoNT-F LC inh -5, MazF activator 1 and Anthrax LF inh2 -7.
`Cc1ccccc1CSc1ncc(CO)n1CC(=O)NCc1ccc(Cl)cc1` gave SSB-PriA inh 0.
Screening FC(F)(F)c1ccc(Oc2ccc3c(C(F)(F)F)cc(C(F)(F)F)nc3n2)cc1 returned BoNT A protease 1, Bead autofluor 22830*, SSB-PriA inh -13, BoNT-F LC inh 2, MazF activator -1 and Anthrax LF inh2 0.
O=C(Cc1ccc(NC(=O)N2CCNC2=O)cc1)NCC(F)(F)F was read as SSB-PriA inh -10.
Screening CCCc1nc2cc(CC(=O)OC)ccc2o1 returned BoNT A protease -3, Bead autofluor 24068*, SSB-PriA inh -18, BoNT-F LC inh -2, MazF activator 3 and Anthrax LF inh2 0.
O=S(=O)(NCCc1ccncc1)c1ccc(Br)cc1 was read as BoNT A protease 1, Bead autofluor 22923*, SSB-PriA inh -15, BoNT-F LC inh 4, MazF activator 11 and Anthrax LF inh2 0.
For Nc1ncc(Br)c2ncccc12 the results were SSB-PriA inh 10.
Oc1ccc(C=Nc2ccc(N3CCOCC3)cc2)c(O)c1 was read as BoNT A protease -1, Bead autofluor 4790, SSB-PriA inh 1, BoNT-F LC inh -15, MazF activator -7 and Anthrax LF inh2 -3.
For Cc1cccc(NC(=O)Cn2c(=O)n3nc(CCn4nc(C)cc4C)nc3c3ccccc32)c1 the results were BoNT A protease 6, Bead autofluor 21276*, SSB-PriA inh -5, BoNT-F LC inh 4, MazF activator 2 and Anthrax LF inh2 -2.
COc1cccc(N2CCN(c3c4c(nc5ncnn35)CCC4)CC2)c1 was read as BoNT A protease 4, Bead autofluor 22408*, SSB-PriA inh 7, BoNT-F LC inh 3, MazF activator -3 and Anthrax LF inh2 0.
COc1ccc(C[C@](C)(O)CNC(=O)CCc2ccccc2Br)cc1 was read as SSB-PriA inh -15.
`CC(=O)N1CCN(c2ccnc3c2c(=O)n(CC(=O)NCc2ccc(F)cc2)c(=O)n3C)CC1` gave SSB-PriA inh -11.
Screening C=CCOc1cccc(C2C(C(=O)c3ccc(C)o3)=C(O)C(=O)N2c2nccs2)c1 (configuration not stated) returned BoNT A protease 1, Bead autofluor 5183, SSB-PriA inh 10, BoNT-F LC inh 23, MazF activator active and Anthrax LF inh2 2.
For Cc1nc2c(C(=O)N3CCCC3)cnn2c(C)c1Cc1c(F)cccc1Cl the results were BoNT A protease -1, Bead autofluor 23177*, SSB-PriA inh -5, BoNT-F LC inh -4, MazF activator 4 and Anthrax LF inh2 -5.
For O=C(O)c1cccnc1SC1CC(=O)N(CCc2ccccc2)C1=O (configuration not stated) the results were BoNT A protease -2, Bead autofluor 24601*, SSB-PriA inh -18, BoNT-F LC inh -3, MazF activator 17 and Anthrax LF inh2 0.
Cc1nc2ccc(NC(=S)NC(C)C)cc2nc1C was read as BoNT A protease 3, Bead autofluor 22287*, SSB-PriA inh -16, BoNT-F LC inh 3, MazF activator 9 and Anthrax LF inh2 1.
`Nc1ccc2cc(C(=O)O)ccc2c1` gave SSB-PriA inh -21.
Cc1cccnc1Nc1nc(-c2ccccn2)cs1 was read as BoNT A protease -2, Bead autofluor 3055, SSB-PriA inh 68*, BoNT-F LC inh -1, MazF activator 7 and Anthrax LF inh2 1.
`CCn1c(SCC(=O)Nc2ccc3c(c2)OCCO3)nnc1-c1ccccn1` gave BoNT A protease -2, Bead autofluor 13400, SSB-PriA inh -3, BoNT-F LC inh -31, MazF activator -3 and Anthrax LF inh2 -2.
Screening CCN(CC)S(=O)(=O)c1cc(C(=O)OC)ccc1Cl returned BoNT A protease -1, Bead autofluor 20925*, SSB-PriA inh 1, BoNT-F LC inh -4, MazF activator -1 and Anthrax LF inh2 -4.
O=C1NC2(CCCC2)N=C1c1ccc(Cl)cc1 was read as BoNT A protease -2, Bead autofluor 23960*, SSB-PriA inh -24, BoNT-F LC inh -2, MazF activator 3 and Anthrax LF inh2 0.

Assay outcomes from PubChem.
